Rows were chosen to be rich in hits. Some 2.7% of all compounds tested hit in one or more screens of this group.
PAFAH1B3 FP inh – PAFAH1B3 enzyme inhibitors, primary screen, biochemical, fluorescence polarization, human; recombinant PAFAH1B3, FP-rhodamine probe; inhibition, % at 3.39 µM; 340,000 tested, 0.28% active; AID 492972, 2010;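 active means inhibition above the screen-wide average of all tested compounds plus 3 SD, cut at about 25% in these data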;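 further: 0% = enzyme with DMSO only and 100% = wells lacking PAFAH1B3 protein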
TCR-CD3 inh – inhibitors of human TCR-CD3 interaction, primary screen, biochemical, fluorescence, TAMRA-labeled TCR probe; inhibition, % at 9.4 µM; AID 651800, 2012; 360,000 tested, 0.37% active; T-cell receptor (TCR); in the data active means inhibition above about 19%;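 further: recombinant mutant TCR 2C K166C tagged with TAMRA read by polarization; 0% = receptor in buffer alone and 100% = receptor with positive control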
pPAFAH FP inh – pPAFAH enzyme inhibitors, primary screen, biochemical, fluorescence polarization, human | Platelet-activating factor acetylhydrolase (Homo sapiens), Q13093 | recombinant pPAFAH, FP-rhodamine probe fluorescence polarization | inhibition, % at 3.39 µM | 330,000 tested, 1.5% active;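 active means inhibition above the mean inhibition across the screen plus 3 SD, cut at about 25% in these data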;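 further: inhibitors block binding of the rhodamine activity-based probe so polarization drops; 0% = enzyme with DMSO and 100% = wells lacking pPAFAH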
Target sequence (Q13093 whole entry, looked up): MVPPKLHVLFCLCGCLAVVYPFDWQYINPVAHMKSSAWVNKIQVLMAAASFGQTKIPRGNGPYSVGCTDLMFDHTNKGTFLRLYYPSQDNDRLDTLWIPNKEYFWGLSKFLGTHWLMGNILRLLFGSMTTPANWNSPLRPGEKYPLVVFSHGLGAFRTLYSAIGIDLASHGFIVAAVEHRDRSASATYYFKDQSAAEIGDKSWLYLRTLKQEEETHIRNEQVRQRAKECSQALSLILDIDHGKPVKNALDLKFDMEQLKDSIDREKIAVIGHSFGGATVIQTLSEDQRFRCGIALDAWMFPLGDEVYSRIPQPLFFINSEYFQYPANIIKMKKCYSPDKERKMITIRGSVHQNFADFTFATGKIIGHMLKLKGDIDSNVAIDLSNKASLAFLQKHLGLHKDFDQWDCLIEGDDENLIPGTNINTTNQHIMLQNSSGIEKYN
PAFAH1B2 inh – PAFAH1B2 enzyme inhibitors, primary screen, biochemical, fluorescence polarization, human. Platelet-activating factor acetylhydrolase IB subunit alpha2 (Homo sapiens), P68402. inhibition, % at 3.39 µM. 340,000 tested, 1.2% active. recombinant PAFAH1B2, FP-rhodamine activity probe;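 active means inhibition above the mean of all tested compounds plus 3 SD, cut at about 24% in these data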;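 further: 0% = enzyme with DMSO and 100% = wells lacking PAFAH1B2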
Target sequence (P68402 whole entry, looked up): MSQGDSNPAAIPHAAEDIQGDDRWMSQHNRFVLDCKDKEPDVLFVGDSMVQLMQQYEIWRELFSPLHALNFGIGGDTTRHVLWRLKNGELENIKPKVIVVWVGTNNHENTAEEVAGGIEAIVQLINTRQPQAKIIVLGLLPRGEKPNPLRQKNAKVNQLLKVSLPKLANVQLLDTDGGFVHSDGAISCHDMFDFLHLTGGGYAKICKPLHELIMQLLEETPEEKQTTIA
PAFAH2 inh – PAFAH2 enzyme inhibitors, primary screen, biochemical, fluorescence polarization, human; Platelet-activating factor acetylhydrolase 2, cytoplasmic (Homo sapiens), Q99487; recombinant PAFAH2, FP-rhodamine activity probe; inhibition, % at 3.39 µM; 340,000 tested, 0.99% active;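 active means inhibition above the mean over all tested compounds plus 3 SD, cut at about 30% in these data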;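 further: inhibitors block probe labeling of enzyme so polarization drops; 0% = enzyme with DMSO and 100% = wells lacking PAFAH2 protein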
PAFAH2 confirm – PAFAH2 enzyme inhibitors, confirmation, biochemical, fluorescence polarization, human | inhibition, % at 3.39 µM | shares compounds with PAFAH2 inh | 2,300 tested, 65% active | recombinant PAFAH2, FP-rhodamine activity probe | AID 493030, 2011;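 active means mean inhibition over three repeats above a set limit taken from the earlier primary screen, cut at about 30% in these data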;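 further: inhibitor blocks binding of rhodamine activity probe so polarization falls; 0% = enzyme with DMSO and 100% = wells lacking PAFAH2 protein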
* hit, by the source's call.

What do the screens show for `O=C(OCCC12CC3CC(CC(C3)C1)C2)c1ccc(NCc2cc(O)ccc2O)cc1`?
PAFAH1B3 FP inh: 5; TCR-CD3 inh: 7; PAFAH1B2 inh: 5; PAFAH2 inh: 75*; PAFAH2 confirm: 66*

Results for CCn1c(C)nc2cc(C(=O)OC(C(F)(F)C(F)F)C(F)(F)C(F)F)ccc21 ?
PAFAH1B3 FP inh: 7; TCR-CD3 inh: 1; pPAFAH FP inh: 24; PAFAH1B2 inh: 14; PAFAH2 inh: 90*; PAFAH2 confirm: 79*

What do the screens show for `Oc1ccccc1/C=N/NC(=S)NC1CC2CC1C1C=CCC21` (stereo unspecified)?
PAFAH1B3 FP inh: 20; TCR-CD3 inh: 4; pPAFAH FP inh: 14; PAFAH1B2 inh: 13; PAFAH2 inh: 52*; PAFAH2 confirm: 14

What do the screens show for `CCOC(=O)[C@]12CCC=C1N(Cc1cccc3ccccc13)C(=O)[C@H](CC(=O)N1CCOCC1)C2`?
TCR-CD3 inh: 2

How did O=C(COC(=O)c1ccc(O)cc1)Nc1ccc2c(c1)OCCO2 do in these assays?
PAFAH1B3 FP inh: 5; TCR-CD3 inh: -4; pPAFAH FP inh: 16; PAFAH1B2 inh: -5; PAFAH2 inh: 78*; PAFAH2 confirm: 69*

What do the screens show for `O=C(O)c1cc(-n2nnnc2SCc2ccccc2F)ccc1Cl`?
PAFAH1B3 FP inh: 2; TCR-CD3 inh: -3; pPAFAH FP inh: 1; PAFAH1B2 inh: 1; PAFAH2 inh: 0

Results for COc1ccc(CCn2c(C(C)C)nc3oc4ccccc4c(=O)c3c2=O)cc1 ?
PAFAH1B3 FP inh: 1; TCR-CD3 inh: 6; pPAFAH FP inh: 2; PAFAH1B2 inh: 3; PAFAH2 inh: 1

How did Cc1cc(Nc2cccc(F)c2)cc(=O)n1-c1cccc(F)c1 do in these assays?
TCR-CD3 inh: 9

Results for CCc1cc2c(nc1CC)CCCN2Cc1ccc(Br)cc1 ?
TCR-CD3 inh: -5

How did O=C(O/N=C/C1=C(Cl)c2ccccc2CC1)c1ccc(F)cc1 do in these assays?
PAFAH1B3 FP inh: -4; TCR-CD3 inh: 7; pPAFAH FP inh: -1; PAFAH1B2 inh: 15; PAFAH2 inh: 35*; PAFAH2 confirm: 40*

How did CC(NC(=O)COC(=O)c1ccccc1F)C1CC2CCC1C2 (stereo unspecified) do in these assays?
PAFAH1B3 FP inh: 11; TCR-CD3 inh: 4; pPAFAH FP inh: 5; PAFAH1B2 inh: 19; PAFAH2 inh: 76*; PAFAH2 confirm: 63*

Results for N=C1C(c2nc(-c3ccc(Cl)cc3)cs2)=C(O)CN1CCCN1CCOCC1 ?
PAFAH1B3 FP inh: 5; TCR-CD3 inh: 2; pPAFAH FP inh: 20; PAFAH1B2 inh: 3; PAFAH2 inh: 30*; PAFAH2 confirm: 30*

How did O=C(COC(=O)c1ccc(O)cc1)Nc1ccccc1 do in these assays?
PAFAH1B3 FP inh: 8; TCR-CD3 inh: 7; pPAFAH FP inh: 17; PAFAH1B2 inh: -3; PAFAH2 inh: 92*; PAFAH2 confirm: 80*

What do the screens show for `O=C(OCc1nnc(-c2ccc(Br)cc2)o1)c1ccco1`?
PAFAH1B3 FP inh: 10; TCR-CD3 inh: 3; pPAFAH FP inh: 1; PAFAH1B2 inh: 1; PAFAH2 inh: 54*; PAFAH2 confirm: 42*

What do the screens show for `Cc1ccc(C)c(NC(=O)CN(C)C(=O)c2cc(-c3cccs3)nn2-c2ccccc2)c1`?
PAFAH1B3 FP inh: 1; TCR-CD3 inh: 3; pPAFAH FP inh: 8; PAFAH1B2 inh: 8; PAFAH2 inh: 33*; PAFAH2 confirm: 0

What do the screens show for `CCn1c(=O)c2sccc2n(Cc2cccc(C)c2)c1=O`?
PAFAH1B3 FP inh: 8; TCR-CD3 inh: -6; pPAFAH FP inh: 2; PAFAH1B2 inh: 5; PAFAH2 inh: -9

Results for CSCC[C@H](NC(=O)Nc1ccc(Oc2ccccc2)cc1)C(=O)O ?
PAFAH1B3 FP inh: 7; TCR-CD3 inh: -10; pPAFAH FP inh: 1; PAFAH1B2 inh: 6; PAFAH2 inh: 38*; PAFAH2 confirm: 22

How did COc1ccccc1NC(=O)CC1S/C(=N/N=C2\CCCc3ccccc32)NC1=O (stereo unspecified) do in these assays?
PAFAH1B3 FP inh: 9; TCR-CD3 inh: 5; pPAFAH FP inh: 2; PAFAH1B2 inh: 8; PAFAH2 inh: 4

Results for CCCCn1c(N)c(N(CC)C(=O)C2=COCCO2)c(=O)[nH]c1=O ?
PAFAH1B3 FP inh: -3; TCR-CD3 inh: 6; pPAFAH FP inh: 1; PAFAH1B2 inh: -1; PAFAH2 inh: -4

How did CC1=C(C#N)c2nc(N)c(C#N)c(C)c2/C1=C\c1ccc(-c2ccccc2C(=O)O)o1 do in these assays?
PAFAH1B3 FP inh: 22; TCR-CD3 inh: -1; PAFAH1B2 inh: 14; PAFAH2 inh: 32*; PAFAH2 confirm: 20

What do the screens show for `CC(C)(C)c1cc[n+](C2=C([O-])c3ccccc3C(=O)/C2=N\S(=O)(=O)c2cccs2)cc1`?
TCR-CD3 inh: -1; pPAFAH FP inh: 12

Results for O=C(COC(=O)c1cccc(O)c1)Nc1ccc(OC(F)F)cc1 ?
PAFAH1B3 FP inh: 3; TCR-CD3 inh: -6; pPAFAH FP inh: 0; PAFAH1B2 inh: 4; PAFAH2 inh: 64*; PAFAH2 confirm: 54*

Results for O=C1CCC/C=C\C[C@@H](CC(=O)N(CCO)Cc2ccccc2)C(=O)N[C@H](c2ccccc2)CO1 ?
PAFAH1B3 FP inh: 7; TCR-CD3 inh: 11; pPAFAH FP inh: 9; PAFAH1B2 inh: 7; PAFAH2 inh: 66*; PAFAH2 confirm: 56*

How did COc1ccc(-c2nc(CS(=O)CC(=O)NCCN3CCCCC3C)c(C)o2)cc1OC (stereo unspecified) do in these assays?
PAFAH1B3 FP inh: -2; TCR-CD3 inh: 10; pPAFAH FP inh: -9; PAFAH1B2 inh: 0; PAFAH2 inh: -6

What do the screens show for `Cc1cc(Nc2cccc(Br)c2)c2ccccc2n1`?
PAFAH1B3 FP inh: 4; TCR-CD3 inh: -1; pPAFAH FP inh: 2; PAFAH1B2 inh: -3; PAFAH2 inh: 50*; PAFAH2 confirm: 8

How did COC(=O)[C@@H](Cc1ccc(O)cc1)NC(=O)[C@H]1CCC(=O)N1C(=O)OCc1ccccc1 do in these assays?
PAFAH1B3 FP inh: 3; TCR-CD3 inh: 1; pPAFAH FP inh: 1; PAFAH1B2 inh: 1; PAFAH2 inh: 22

What do the screens show for `CC1(C)c2[nH]c3ccccc3c2C[C@@H]2C(=O)N(c3ccc(F)cc3F)C(=O)N21`?
PAFAH1B3 FP inh: 12; TCR-CD3 inh: 0; pPAFAH FP inh: 7; PAFAH1B2 inh: -2; PAFAH2 inh: 1

Results for O=C(COC(=O)C1=COCCO1)Nc1cc(S(=O)(=O)N2CCCCC2)ccc1Cl ?
PAFAH1B3 FP inh: 7; TCR-CD3 inh: -1; pPAFAH FP inh: 7; PAFAH1B2 inh: 2; PAFAH2 inh: 57*; PAFAH2 confirm: 41*
